Experimental data: PubChem BioAssay (Tox21)
Records with an inconclusive call do not appear. Entries that show only a call come without a potency. Values without a mark were called inactive. Calls of active or inactive are those of the source. Unless noted, the call rests on the fitted dose curve; in most records, active means well fitted curve in the direction sought with a large enough effect in the repeat runs; inconclusive means weak or mixed curves; inactive means no such curve, though single readings can be large; an effect the other way counts as inactive or inconclusive.

Tests used:
[1] = qHTS assay to identify aromatase inhibitors - cell viability counter screen (AID 743084);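 further: cells stimulated with testosterone during compound exposure; nearly all actives have a fitted effect of over 55% in size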
[2] = molecular target: Aryl hydrocarbon receptor (Homo sapiens) (UniProt P35869); assay: qHTS assay to identify small molecule that activate the aryl hydrocarbon receptor (AhR) signaling pathway (AID 743085); further: nearly all actives have a fitted effect of over 15% in size; further: potency means the concentration at half of the fitted maximal effect;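 on activation: HG2L7.5c1 human HepG2 liver cells with stably integrated DRE-driven firefly reporter; series mostly up to about 70 µM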
Sequence of Aryl hydrocarbon receptor (Homo sapiens) (P35869 whole entry, looked up): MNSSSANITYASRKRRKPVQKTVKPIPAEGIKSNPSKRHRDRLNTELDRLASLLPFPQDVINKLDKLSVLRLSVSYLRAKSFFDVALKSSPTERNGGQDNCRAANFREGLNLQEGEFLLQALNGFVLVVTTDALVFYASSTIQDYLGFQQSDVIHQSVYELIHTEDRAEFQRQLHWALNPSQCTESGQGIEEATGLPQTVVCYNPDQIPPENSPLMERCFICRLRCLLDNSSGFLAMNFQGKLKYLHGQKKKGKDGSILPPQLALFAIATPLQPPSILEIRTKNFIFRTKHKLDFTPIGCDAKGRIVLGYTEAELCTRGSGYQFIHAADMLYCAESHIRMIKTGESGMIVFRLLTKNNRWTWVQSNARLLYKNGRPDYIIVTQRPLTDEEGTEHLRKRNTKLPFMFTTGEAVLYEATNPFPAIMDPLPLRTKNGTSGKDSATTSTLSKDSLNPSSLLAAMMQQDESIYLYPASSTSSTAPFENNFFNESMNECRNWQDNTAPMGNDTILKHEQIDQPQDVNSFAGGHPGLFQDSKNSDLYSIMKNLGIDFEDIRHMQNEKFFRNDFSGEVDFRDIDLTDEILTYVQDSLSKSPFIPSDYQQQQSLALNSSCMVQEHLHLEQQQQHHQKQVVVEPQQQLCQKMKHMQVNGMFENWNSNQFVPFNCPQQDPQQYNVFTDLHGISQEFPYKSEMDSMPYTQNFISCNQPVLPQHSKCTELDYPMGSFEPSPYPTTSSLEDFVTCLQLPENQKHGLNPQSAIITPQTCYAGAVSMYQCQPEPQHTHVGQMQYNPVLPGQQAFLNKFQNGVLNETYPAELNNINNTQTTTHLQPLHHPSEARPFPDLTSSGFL
Outline: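 AhR agonist activity is inferred from enhanced light output of a DRE-controlled firefly luciferase reporter in HepG2 cells, measured with ONE-Glo following 24 h treatment at 37C.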

[3] = qHTS assay to identify small molecule that activate the aryl hydrocarbon receptor (AhR) signaling pathway - cell viability counter screen (AID 743086);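 further: HepG2 liver cells carrying the AhR DRE luciferase reporter; series mostly up to about 70 µM; nearly all actives have a fitted effect of over 45% in size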
Outline: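 HepG2-AhR-luc (HG2L7.5c1) cells, 4000/well, treated 24 h at 37 C with compound; viability measured as CellTiter-Fluor fluorescence after 30 min in the same wells as the luciferase read.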

[4] = molecular target: Peroxisome proliferator-activated receptor gamma (Homo sapiens) (UniProt P37231); assay: qHTS assay to identify small molecule agonists of the peroxisome proliferator-activated receptor gamma (PPARg) signaling pathway (AID 743094; active means well fitted activation curve with a large enough effect in the signal ratio in the repeat runs, not every such curve was filed as active; the % refers to the signal ratio)
Sequence of Peroxisome proliferator-activated receptor gamma (Homo sapiens) (P37231 whole entry, looked up): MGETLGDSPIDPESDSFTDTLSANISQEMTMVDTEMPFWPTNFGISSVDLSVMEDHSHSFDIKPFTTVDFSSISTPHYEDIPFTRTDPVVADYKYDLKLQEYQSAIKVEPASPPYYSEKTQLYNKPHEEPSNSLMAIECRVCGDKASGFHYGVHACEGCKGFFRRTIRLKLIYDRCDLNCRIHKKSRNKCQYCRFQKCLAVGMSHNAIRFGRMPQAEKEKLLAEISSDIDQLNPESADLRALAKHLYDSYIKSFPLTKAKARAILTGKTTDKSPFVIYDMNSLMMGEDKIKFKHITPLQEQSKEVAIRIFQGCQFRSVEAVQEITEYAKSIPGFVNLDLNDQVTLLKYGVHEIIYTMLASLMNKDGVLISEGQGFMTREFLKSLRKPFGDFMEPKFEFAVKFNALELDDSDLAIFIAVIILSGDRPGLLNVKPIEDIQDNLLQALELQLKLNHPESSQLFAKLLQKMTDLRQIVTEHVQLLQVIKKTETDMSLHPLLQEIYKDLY
Outline: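 HEK293H PPARg-bla cells, 5 h settle at 37C/5% CO2; compound (DMSO) 17 h, 37C; B/G FRET substrate 1 h RT; fluorescence intensity read-out. qHTS format.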

[5] = qHTS assay to identify small molecule antagonists of the peroxisome proliferator-activated receptor gamma (PPARg) signaling pathway - cell viability counter screen (AID 743194); settings: Potency: co-treated with 50 nM rosiglitazone; further: nearly all actives have a fitted effect of over 55% in size
Outline: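 Cytotoxicity counter screen in PPARg-bla HEK293H cells, same wells as reporter assay. Compounds plus 50 nM rosiglitazone (final) for 17 h at 37 C, then viability read by CellTiter-Glo luminescence.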

[6] = qHTS assay for small molecule agonists of the antioxidant response element (ARE) signaling pathway - cell viability counter screen (AID 743203; calls by dose curve; further: nearly all actives have a fitted effect of over 55% in size)
Outline: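 Luminescence read-out (CellTiter-Glo, 30 min at room temperature) measured cell viability in the same wells as the ARE beta-lactamase reporter. HepG2 ARE-bla cells were treated with compounds for 16 hrs at 37C/5% CO2.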

[7] = qHTS assay for small molecule activators of the heat shock response signaling pathway - cell viability counter screen (AID 743209); further: nearly all actives have a fitted effect of over 50% in size
Outline: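 HSE-bla HeLa; 1500 cells/well; overnight 37 C, 5% CO2; compound 5 h 37 C; LiveBLAzer B/G substrate 2.5 h RT; CellTiter-Glo 30 min RT; luminescence.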

[8] = qHTS assay for small molecule activators of the heat shock response signaling pathway (AID 743210; active means well fitted activation curve with a large enough effect in the signal ratio in the repeat runs, with a control signal flat, not every such curve was filed as active; the % refers to the signal ratio;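 further: HeLa cells with beta-lactamase reporter driven by heat shock elements; series mostly up to about 63 µM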)
Outline: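 Beta-lactamase reporter read-out: FRET substrate fluorescence after 2.5 h at RT, following 5 h compound treatment at 37 C of HeLa cells carrying HSE-driven bla reporter; quantitative HTS format.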

[9] = qHTS assay to identify small molecule agonists of the peroxisome proliferator-activated receptor delta (PPARd) signaling pathway - cell viability counter screen (AID 743211); further: nearly all actives have a fitted effect of over 55% in size
Outline: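 qHTS cell viability: PPARd-bla HEK293H; 17 h cpd, 37C; CellTiter-Glo, luminescence at 30 min RT.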

[10] = qHTS assay to identify small molecule agonists of the farnesoid-X-receptor (FXR) signaling pathway - cell viability counter screen (AID 743218); further: nearly all actives have a fitted effect of over 45% in size
Outline: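 Luminescence from CellTiter-Glo, read after 30 min at RT, reports viability of GeneBLAzer FXR-UAS-bla HEK 293T cells treated 16 h with compounds in the wells used for the beta-lactamase reporter.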

[11] = qHTS assay to identify small molecule antagonists of the farnesoid-X-receptor (FXR) signaling pathway - cell viability counter screen (AID 743221; active means well fitted cell-killing curve with a large enough effect in the repeat runs, not every such curve was filed as active; further: nearly all actives have a fitted effect of over 50% in size)
Outline: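 After a 5 h settling period, FXR-bla HEK 293T cells receive compound and chenodeoxycholic acid (50 uM final) and incubate 16 h at 37 C; CellTiter-Glo luminescence, read after 30 min at room temperature, reports cell viability.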

[12] = molecular target: Peroxisome proliferator-activated receptor gamma (Homo sapiens) (UniProt P37231); assay: qHTS assay to identify small molecule antagonists of the peroxisome proliferator-activated receptor gamma (PPARg) signaling pathway (AID 743191; calls by dose curve; further: nearly all actives have a fitted effect of over 30% in size; further: potency means the concentration at half of the fitted maximal effect)
Outline: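 GeneBLAzer PPARg UAS-bla HEK293H cells, 5 h post-plating, exposed to compounds 17 h at 37C. LiveBLAzer B/G FRET substrate added for 1 h at room temperature; beta-lactamase reporter read by fluorescence intensity.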

[13] = molecular target: Peroxisome proliferator-activated receptor delta (Homo sapiens) (UniProt Q03181); assay: qHTS assay to identify small molecule agonists of the peroxisome proliferator-activated receptor delta (PPARd) signaling pathway (AID 743212; calls by dose curve)
Sequence of Peroxisome proliferator-activated receptor delta (Homo sapiens) (Q03181 whole entry, looked up): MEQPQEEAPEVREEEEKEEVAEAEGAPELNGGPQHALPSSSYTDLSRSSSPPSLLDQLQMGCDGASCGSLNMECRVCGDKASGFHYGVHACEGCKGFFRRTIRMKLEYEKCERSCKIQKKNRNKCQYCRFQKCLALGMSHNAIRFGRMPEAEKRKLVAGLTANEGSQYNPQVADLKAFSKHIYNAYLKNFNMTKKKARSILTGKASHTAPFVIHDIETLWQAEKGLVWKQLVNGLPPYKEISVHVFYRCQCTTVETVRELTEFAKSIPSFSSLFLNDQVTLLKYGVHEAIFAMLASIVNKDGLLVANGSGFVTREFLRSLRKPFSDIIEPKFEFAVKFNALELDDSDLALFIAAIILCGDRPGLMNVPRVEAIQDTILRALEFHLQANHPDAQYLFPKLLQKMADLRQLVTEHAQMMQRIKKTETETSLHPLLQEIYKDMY
Outline: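 Read-out: beta-lactamase FRET fluorescence after 2 h room-temperature incubation with LiveBLAzer B/G substrate. Cells were HEK293H carrying a UAS-bla reporter for PPARd, treated at 37 C with DMSO-dissolved compounds.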

[14] = molecular target: Peroxisome proliferator-activated receptor delta (Homo sapiens) (UniProt Q03181); assay: qHTS assay to identify small molecule antagonists of the peroxisome proliferator-activated receptor delta (PPARd) signaling pathway (AID 743215; active means well fitted inhibition curve with a large enough effect in the signal ratio in the repeat runs, not every such curve was filed as active; the % refers to the signal ratio;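 further: cells stimulated with agonist L165041 at 300 nM final during compound exposure; series mostly up to about 62 µM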)
Outline: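 HEK293H GeneBLAzer PPARd UAS-bla reporter cells; cpd + L165041 300 nM final, 17 h 37 C; LiveBLAzer B/G FRET substrate 2 h RT; fluorescence intensity read-out. Antagonist mode.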

[15] = molecular target: Vitamin D3 receptor (Homo sapiens) (UniProt P11473); assay: qHTS assay to identify small molecule antagonists of the vitamin D receptor (VDR) signaling pathway (AID 743223; active means well fitted inhibition curve with a large enough effect in the signal ratio in the repeat runs, not every such curve was filed as active; the % refers to the signal ratio)
Sequence of Vitamin D3 receptor (Homo sapiens) (P11473 whole entry, looked up): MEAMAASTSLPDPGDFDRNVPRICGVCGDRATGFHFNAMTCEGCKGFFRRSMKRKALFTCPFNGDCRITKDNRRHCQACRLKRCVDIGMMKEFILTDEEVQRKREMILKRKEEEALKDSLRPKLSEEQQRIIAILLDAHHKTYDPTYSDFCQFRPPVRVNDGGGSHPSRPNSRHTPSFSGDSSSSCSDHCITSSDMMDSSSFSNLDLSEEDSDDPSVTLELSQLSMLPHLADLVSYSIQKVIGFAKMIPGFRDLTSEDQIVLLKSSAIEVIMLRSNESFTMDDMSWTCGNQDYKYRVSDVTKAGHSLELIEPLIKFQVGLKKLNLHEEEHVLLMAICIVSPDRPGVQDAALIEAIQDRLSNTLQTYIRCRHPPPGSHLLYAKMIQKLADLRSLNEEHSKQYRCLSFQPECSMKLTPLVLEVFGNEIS
Outline: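 Reporter line VDR-bla; stimulus 1alpha,25-(OH)2 vitamin D3, 3 nM final; compound co-addition, 16 h 37C/5% CO2; LiveBLAzer B/G substrate 2 h RT; fluorescence intensity.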

[16] = qHTS assay for small molecule agonists of the antioxidant response element (ARE) signaling pathway (AID 743202; active means well fitted activation curve with a large enough effect in the signal ratio in the repeat runs, not every such curve was filed as active; the % refers to the signal ratio)
Outline: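 HepG2 ARE-bla reporter line, 2,000 cells/well; 5 h preincubation 37 C/5% CO2; compound (DMSO) 16 h 37 C; B/G FRET substrate 2 h RT; fluorescence intensity.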

[17] = qHTS assay to identify small molecule antagonists of the peroxisome proliferator-activated receptor delta (PPARd) signaling pathway - cell viability counter screen (AID 743213); further: nearly all actives have a fitted effect of over 50% in size
Outline: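 In this counter screen, HEK293H cells carrying a UAS-beta-lactamase reporter are co-treated with test compounds and 300 nM L165041 (final) for 17 h at 37 C; cell viability is quantified by CellTiter-Glo luminescence.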

[18] = molecular target: Vitamin D3 receptor (Homo sapiens) (UniProt P11473); assay: qHTS assay to identify small molecule agonists of the vitamin D receptor (VDR) signaling pathway (AID 743222; calls by dose curve)
Outline: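 Beta-lactamase reporter readout (LiveBLAzer B/G FRET, 2 h RT) in VDR-bla cells after 16 h compound treatment at 37C, 5% CO2; cells pre-incubated 4 h before pin transfer of DMSO solutions.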

[19] = molecular target: Bile acid receptor (Homo sapiens) (UniProt Q96RI1); assay: qHTS assay to identify small molecule antagonists of the farnesoid-X-receptor (FXR) signaling pathway (AID 743217; active means well fitted inhibition curve with a large enough effect in the signal ratio in the repeat runs, not every such curve was filed as active; the % refers to the signal ratio)
Sequence of Bile acid receptor (Homo sapiens) (Q96RI1 whole entry, looked up): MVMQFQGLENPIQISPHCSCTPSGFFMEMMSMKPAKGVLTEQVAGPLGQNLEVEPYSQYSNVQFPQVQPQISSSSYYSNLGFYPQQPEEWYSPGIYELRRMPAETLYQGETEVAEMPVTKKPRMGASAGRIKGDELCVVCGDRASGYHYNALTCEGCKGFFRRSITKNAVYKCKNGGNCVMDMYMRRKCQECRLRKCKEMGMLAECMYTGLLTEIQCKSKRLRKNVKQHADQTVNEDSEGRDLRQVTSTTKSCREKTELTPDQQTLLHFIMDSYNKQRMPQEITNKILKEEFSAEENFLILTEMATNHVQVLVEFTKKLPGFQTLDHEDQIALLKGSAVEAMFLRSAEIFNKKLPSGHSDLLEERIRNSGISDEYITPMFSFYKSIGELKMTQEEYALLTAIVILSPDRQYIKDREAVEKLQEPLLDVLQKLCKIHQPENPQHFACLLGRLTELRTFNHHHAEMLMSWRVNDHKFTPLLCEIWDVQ
Outline: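 Read-out: beta-lactamase FRET fluorescence (LiveBLAzer B/G substrate, 2 h, room temperature) in GeneBLAzer FXR-UAS-bla HEK 293T cells. Compounds were co-dosed with 50 uM chenodeoxycholic acid (final) and incubated 16 h at 37 °C.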

[20] = molecular target: Bile acid receptor (Homo sapiens) (UniProt Q96RI1); assay: qHTS assay to identify small molecule agonists of the farnesoid-X-receptor (FXR) signaling pathway (AID 743220; active means well fitted activation curve with a large enough effect in the signal ratio in the repeat runs, not every such curve was filed as active; the % refers to the signal ratio)
Outline: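 FXR-UAS-bla HEK 293T cells carrying a UAS-driven beta-lactamase reporter were plated for 5 h at 37C/5% CO2, then exposed to DMSO-dissolved Tox21 10K compounds for 16 h at 37C. A LiveBLAzer B/G FRET substrate was loaded for 2 h at room temperature before fluorescence reading.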

Row | Structure (SMILES) | Potency [1] | Potency [2] | Potency [3] | Potency [4] | Potency [5] | Potency [6] | Potency [7] | outcome [8] | Potency [9] | Potency [10] | Potency [11] | Potency [12] | outcome [13] | Potency [14] | outcome [15] | Potency [16] | Potency [17] | outcome [18] | Potency [19] | outcome [20]
1 | BrCCCCBr | inactive | inactive | inactive | inactive | inactive | inactive | inactive | inactive | inactive | inactive | inactive | – | – | – | – | – | – | – | – | –
2 | COC(=O)C(C)N(C(=O)Cc1ccccc1)c1c(C)cccc1C (stereo not drawn) | inactive | inactive | inactive | inactive | – | inactive | inactive | inactive | inactive | inactive | inactive | inactive | inactive | inactive | inactive | – | – | – | – | –
3 | CNC(C)Cc1ccccc1OC (stereo not drawn) | inactive | inactive | inactive | inactive | inactive | inactive | inactive | inactive | inactive | – | inactive | – | inactive | inactive | inactive | inactive | inactive | inactive | – | –
4 | Cc1ccccc1CCl | inactive | inactive | inactive | – | inactive | inactive | inactive | inactive | inactive | inactive | inactive | inactive | inactive | inactive | – | – | inactive | inactive | – | –
5 | O=C1C(Cl)C(CCl)CN1c1cccc(C(F)(F)F)c1 (stereo not drawn) | inactive | 48.6 µM (active) | inactive | – | inactive | inactive | inactive | inactive | inactive | inactive | inactive | 21.9 µM (active) | inactive | inactive | – | – | inactive | inactive | – | –
6 | C=CC(C)=O | inactive | inactive | inactive | inactive | inactive | inactive | inactive | inactive | inactive | inactive | inactive | – | inactive | inactive | – | inactive | inactive | – | inactive | inactive
7 | Cc1ccc2ccccc2c1 | inactive | inactive | inactive | inactive | inactive | inactive | inactive | inactive | inactive | inactive | inactive | – | inactive | inactive | – | – | – | – | inactive | inactive
8 | O=Cc1ccc(Cl)cc1Cl | inactive | inactive | inactive | inactive | inactive | inactive | inactive | inactive | inactive | inactive | – | – | inactive | inactive | inactive | inactive | inactive | inactive | – | –
9 | CS/C(C)=N/OC(=O)N(C)SN(C)C(=O)O/N=C(\C)SC | inactive | inactive | inactive | inactive | – | inactive | inactive | – | inactive | inactive | – | – | inactive | – | – | inactive | inactive | – | inactive | inactive
10 | ClP(Cl)(Cl)(Cl)Cl | inactive | inactive | inactive | – | inactive | inactive | inactive | inactive | inactive | inactive | – | inactive | inactive | inactive | inactive | – | inactive | inactive | inactive | –
